Compounds with a hit are over-represented: about 3.4% of the library has one in this group of screens.
TEAD-YAP block = TEAD-YAP interaction inhibition, primary screen, TEAD-YAP interaction inhibitor project, luminescence, HEK-TIYL cells | 640,000 tested, 1.4% active | inhibition, % at 9.12 µM | TEAD-Gal4/YAP UAS-luciferase luminescence; in the data active means inhibition above about 32%;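 further: 0% = median of test compound wells and 100% = reference inhibitor wells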
MITF primary = MITF inhibitors, primary screen, biochemical, AlphaScreen, human; Microphthalmia-associated transcription factor (Homo sapiens), O75030; AlphaScreen MITF homodimerization, bead proximity signal; inhibition, % at 2.6 µM; 650,000 tested, 0.91% active; in the data active means inhibition above about 50%;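 further: 0% = vehicle wells with protein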
GPR151 ag = activators of human GPR151, primary screen, cell-based, PathHunter beta-arrestin, luminescence | G-protein coupled receptor 151 (Homo sapiens), Q8TDV0 | PathHunter beta-arrestin GPR151 cells | activation, % at 11.2 µM | 650,000 tested, 1% active; in the data active means activation above about 4.9%;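 further: 0% = median of compound wells and 100% = cells with positive control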
FBW7 act = FBW7 E3 ligase activators, primary screen, biochemical, AlphaScreen, human. normalized activity (activation), % at 26.1 µM. 650,000 tested, 0.13% active. AlphaScreen FBW7–phospho-cyclin E peptide binding, activator screen; in the data active means normalized activity above about 1.9%;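 further: purified mutant Fbw7 with reduced substrate affinity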
Target sequence (Q969H0 whole entry, looked up): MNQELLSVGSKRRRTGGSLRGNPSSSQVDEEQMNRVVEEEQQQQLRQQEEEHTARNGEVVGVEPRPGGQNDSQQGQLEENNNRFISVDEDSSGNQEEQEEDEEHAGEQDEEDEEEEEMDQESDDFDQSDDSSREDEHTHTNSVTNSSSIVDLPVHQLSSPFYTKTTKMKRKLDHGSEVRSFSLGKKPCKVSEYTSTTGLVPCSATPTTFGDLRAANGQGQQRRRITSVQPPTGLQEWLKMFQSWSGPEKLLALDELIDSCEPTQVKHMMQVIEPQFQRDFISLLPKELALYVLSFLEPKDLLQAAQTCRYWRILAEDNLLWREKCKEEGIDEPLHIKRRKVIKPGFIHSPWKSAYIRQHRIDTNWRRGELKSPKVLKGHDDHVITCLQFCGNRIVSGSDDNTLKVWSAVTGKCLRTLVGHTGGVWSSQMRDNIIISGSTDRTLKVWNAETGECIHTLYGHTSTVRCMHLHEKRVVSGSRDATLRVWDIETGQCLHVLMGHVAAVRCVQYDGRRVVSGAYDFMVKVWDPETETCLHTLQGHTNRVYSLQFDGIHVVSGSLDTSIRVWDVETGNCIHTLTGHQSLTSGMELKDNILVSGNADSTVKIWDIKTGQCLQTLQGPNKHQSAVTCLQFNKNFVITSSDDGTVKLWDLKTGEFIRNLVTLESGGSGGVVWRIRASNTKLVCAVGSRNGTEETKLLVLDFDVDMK
Active calls of the source: *.

SMILES	TEAD-YAP block	MITF primary	GPR151 ag	FBW7 act
O=C(NN1C(=O)CSC1=S)C(=O)NN1C(=O)CSC1=S	-7.0	64.0*	0.9	-0.2
CC(NC(=O)c1ccc(Cl)cc1)c1n[nH]c(=S)n1C (stereo not drawn)	-1.5	3.9	0.5	0.0
O=C(NCCN1CCNCC1)c1c(O)c2c([nH]c1=O)CCCC2	7.2	3.2	1.8	0.1
COc1ccccc1C1=NN(c2nc(-c3ccccc3)c3cc(C)ccc3n2)C(c2ccc(Br)cc2)C1 (stereo not drawn)	-5.8	-15.1	-0.1	0.0
COc1cc2nc(N3CCc4ccccc4C3)nc(Nc3ccc(Oc4ccccc4)cc3)c2cc1OC	3.7	-7.1	-0.7	-0.1
COc1ccc(CN2CCN(C(=O)c3cccc4ccccc34)CC2)cc1OC	-1.7	44.3	0.7	-0.1
O=C(NCC1CCCO1)c1ccc2c(=O)n(CC3CCCO3)c(SCC(=O)N3CCN(c4ccccc4)CC3)nc2c1 (stereo not drawn)	31.9*	8.5	0.5	0.1
O=c1c(-c2ccc3c(c2)OCCO3)coc2cc(O)ccc12	55.1*	-4.7	-0.7	0.7
O=C(C1CCN(Cc2nc3ccccc3[nH]2)CC1)N1CCN(C2CCCCC2)CC1	-5.4	9.3	0.1	-0.1
Cc1cccc(NC(c2ccc(F)cc2)c2ccc3cccnc3c2O)n1 (stereo not drawn)	85.8*	26.0	-1.7	-0.3
Oc1c(CN2CCOCC2)ccc2cccnc12	15.9	95.4*	1.3	-0.8
O=[N+]([O-])c1ccccc1/C=C/C=N/NS(=O)(=O)c1ccc(Br)cc1	8.5	17.8	1.0	0.0
Cc1ccc(C)c(S(=O)(=O)Oc2ccccc2C(=O)OCC(=O)Nc2cc(C)on2)c1	38.7*	1.7	-0.4	0.0
N/C(=N\OC(=O)c1ccccc1Cl)c1ncon1	19.9	4.9	-0.1	0.0
COc1ccc2c(c1)O/C(=C\c1ccc(OC(C)=O)c(OC)c1)C2=O	43.0*	-10.9	2.8	0.0
COCC(=O)N(CC1CCCO1)c1nnc(C)s1 (stereo not drawn)	33.9*	5.3	-4.3	0.1
CC(C)Cc1ccc(CN2CCC3(CC2)CC3C(=O)N2C[C@@H](C)O[C@@H](C)C2)cc1 (stereo partly drawn)	3.8	1.9	-0.5	-0.1
OCCCNc1ccc2ncc(-c3ccc(OC(F)(F)F)cc3)n2n1	-0.3	13.9	-0.7	0.1
COc1ccc(CNCCN2CCOCC2)cc1	-5.3	-4.7	-0.6	-0.1
CC(=O)Nc1ccc(Nc2ncnc3nc(N4CCc5ccccc5C4)[nH]c23)cc1	-5.7	6.9	-2.4	0.8
S=C(NCc1ccco1)N1CCN(Cc2ccccc2)CC1	-5.3	0.7	0.5	-0.1
O=C(Nn1c(C2CC2)nc2cc(Cl)ccc2c1=O)c1ccccc1	53.2*	2.0	0.2	0.1
COc1ccc(CC(=O)Nc2cc3cc(-c4cn[nH]c4)ccc3cn2)cc1	95.9*	-5.1	-2.2	-0.1
Cc1ccc(CNC(=O)CCNS(=O)(=O)c2ccc3[nH]c(=O)ccc3c2)cc1	-3.2	2.1	0.4	0.1
COc1ccc(C(=O)Nn2c(SCc3ccc(C)cc3)nc3ccccc3c2=O)cc1	38.0*	-3.3	2.1	-0.1
SMILES	TEAD-YAP block	MITF primary	GPR151 ag	FBW7 act
CCCNc1nc(SC)nc2c1cnn2CCNC(=O)c1ccc(OC)cc1OC	36.0*	1.6	1.5	0.0
CCOc1ccc(CCNC(=O)CN2CC(c3ccccc3)CC2=O)cc1OCC (stereo not drawn)	-0.3	18.3	-1.4	0.4
O=C1CN(Cc2ccccc2)C(=S)N1c1ccc(Oc2ccccc2)cc1	-7.1	-8.7	-1.5	0.1
COC(=O)C1=C(OC)C(=O)OC12C=CC(=O)C=C2	79.8*	17.9	-1.0	0.2
COc1cc(-c2nc3cnccn3c2NC2CCCCC2)cc(OC)c1OC	37.8*	14.2	-0.1	0.3
OCCCNc1ncnc2sc(-c3ccccc3)cc12	-0.5	-0.6	1.4	0.1
O=C(Nc1ccccc1Cl)N1CCc2nc(N3CCOCC3)[nH]c(=O)c2C1	3.2	6.0	-0.8	-0.2
O=C(O)CN1C(=O)/C(=C\c2ccc(O)cc2O)SC1=S	-5.6	87.5*	-2.6	-0.1
O=C(/C=C/c1ccccc1)N1CCc2ccccc21	65.9*	5.5	-5.6	0.3
COc1ccc(CN2CCN(CCOCCO)CC2)cc1OC	-1.1	1.4	-0.4	0.0
Cc1cccc2cc(CN(C(=O)CC(C)(C)C)C3CCCC3)c3nnnn3c12	1.7	-6.6	0.9	-0.1
Cc1ccc(C(=O)n2c(N)nc3ccccc32)cc1	90.7*	-4.7	-8.1	-0.3
COc1cc(OC)cc(C(=O)N2CCN(c3cccc(C)c3C)CC2)c1	46.8*	12.3	-0.9	0.3
COc1ccc(-n2ncc3c(Nc4ccc(C)cc4C)ncnc32)cc1	-29.9	6.3	-0.5	0.0
N#Cc1c(NC(=O)C2=COCCO2)sc2c1CCN(Cc1ccccc1)C2	21.0	-4.5	0.0	0.0
COc1cccc(-c2nc(COC(=O)c3[nH]c(C)c(C(C)=O)c3C)cs2)c1	44.1*	10.1	1.5	0.0
CCOc1ccc(S(=O)(=O)Nc2ccc(OC)c(OC)c2)cc1	57.1*	23.1	0.2	0.8
NS(=O)(=O)c1ccc(N=Nc2ccc(O)c3ncccc23)cc1	24.5	80.2*	-0.5	-0.6
Cc1cc(C)cc(OCC(=O)Nc2ccc(F)c([N+](=O)[O-])c2)c1	36.9*	2.8	3.5	0.0
Nc1c(C(=O)c2ccc(F)cc2)sc2nc(-c3ccccc3)cc(-c3ccco3)c12	7.1	63.4*	2.2	0.0
COc1cccc(C2C(C#N)=C(N)Oc3n[nH]c(C)c32)c1OC(=O)N1CCOCC1 (stereo not drawn)	4.3	10.1	0.4	0.1
COc1ccc(-c2nc(C(N)=O)c3[nH]c(=O)n(-c4ccc(Cl)cc4)c3n2)cc1O	51.5*	5.9	0.3	-0.2
COc1ccc(-n2ncc3c(N4CCOCC4)ncnc32)cc1	90.6*	0.9	-4.9	-0.1
CCN(CC)c1ccc2cc(-c3nc(-c4ccccc4)cs3)c(=O)oc2c1	10.2	-13.7	-0.3	0.2
CCOC(=O)c1c(NC(=O)CSc2nnc(CNC(=O)c3ccc(OC)c(OC)c3)n2CCc2ccccc2)sc2c1CCCC2	-5.0	4.3	0.8	0.1
COc1ccc(NC(=O)Nc2nnc(SCc3ccc(F)cc3)s2)cc1	-9.2	3.5	1.2	-0.2
CC(=O)Nc1ccc(NC(=O)c2csc(-c3ccc(C(N)=O)cc3)n2)cc1	-0.5	-8.6	0.0	0.0
COC(=O)CSc1nnc(-c2ccc(C(C)(C)C)cc2)o1	65.7*	0.8	-0.5	-0.1
CC(=O)Nc1cnc(NC(=O)c2ccc(Cl)cc2)cc1C	52.3*	-2.1	-0.1	-0.2

Screens from PubChem BioAssay.
